Where “and” joins values, the source holds several entries; their conditions need not be identical. Identical values can stand only once. This is part of a sample that, as a whole, favours compounds with a hit. Of some 83,000 tested, about 20% had one in any assay.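 Negative percent growth values reflect cell death: -40 means 40% of the cells present at the start died, and -100 means all died.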 Unmarked numbers belong to inactive results. Calls of active or inactive are those of the source.
test system: CAKI-1 renal; experiment: NCI-60 one-dose screen, 48 h (100 = growth as untreated, 0 = no growth, -100 = all killed); conditions: 0.005 µM
Description: Growth inhibition of the CAKI-1 human tumor cell line is measured as a screen for anti-cancer activity. Cells are grown in 96 well plates and exposed to the test compound for 48 hours. Compounds are tested at a single concentration, which is 10^-5 M for most compounds. The reported endpoint is percent growth (GI% or GIPRCNT), where numbers from 0 - 100% represent growth inhibition, and numbers from -100% - 0 represent cell death. For example, a value of 40 represents 60% growth inhibition. A value of 0 means no net growth occurred over the course of the experiment. A value of -40 indicates 40% of cells at the beginning of the experiment died by the end of the experiment. A value of -100 means all cells are dead at the end of the experiment.
NCI-60 Human Tumor Cell Lines Screen was performed using the standard one-dose NCI protocol, which is described in more detail at https://dtp.cancer.gov/discovery_development/nci-60/default.htm.
Compounds with GIPRCNT values below 10 were considered active. Activity score was based on GIPRCNT using the following formula: […]
Score is 0 for GIPRCNT values of 100 or above, 50 for GIPRCNT values of 0, and 100 for GIPRCNT values of -100.

Structure (SMILES)	growth
CN(C)CCNc1ncc(F)c(-c2cnc3cc(-c4cnn(C)c4)ccn23)n1	99.5%

same assay, conditions: 10 µM unless noted

Structure (SMILES)	growth
FC(F)(F)Sc1ccc(/C=C/c2cc(/C=C/c3ccc(SC(F)(F)F)cc3)n(-c3ccccc3)n2)cc1	78.5%
COc1ccc2nc3cc(Cl)ccc3c(NCCCNCCC(C)O)c2c1 (stereo not given)	-3.91% (active)
CCCCC1COc2cccc3c2N1C=C/C3=C\C(=O)N(C)c1cccc(Cl)c1 (stereo not given)	78.9%
O=C(Nc1ccc(F)cc1)c1cc2cc(Nc3nc(-c4ccccc4)nc4ccccc34)ccc2oc1=O	101%
O=C(Nc1cc(C(F)(F)F)cc(C(F)(F)F)c1)c1cc(Cl)ccc1O	-20.5% (active) and -23.8% (active)
CSc1nnc(-c2cc3c([nH]c4ccccc43)c(-c3cccc(O)c3)n2)n1-c1ccc(C)cc1	48.3%
O=C1/C(=C/c2ccc(-c3cccc(C(F)(F)F)c3)o2)SC(=S)N1CCc1ccc(O)cc1	53.8%
CN(C)C1CCN(C(=O)c2ccc(NC(=O)Nc3ccc(-c4nc(N5CCOCC5)c5cccn5n4)cc3)cc2)CC1	69.6%
[2H]C([2H])([2H])Oc1cc(F)ccc1/C=C/C(=O)/C=C(/C=C/c1ccc(F)cc1OC([2H])([2H])[2H])OB(F)F	18.2%
CC1(C)C(N)=Nc2cc(OCCCN3Cc4ccc(OCCc5cn(CC(=O)N6CCC(CCN7CCCC7)CC6)nn5)cc4C3)c(OCC3CC3)cc21	91.2%
C/C=C(/C)C(=O)O[C@@H]1CC(C)(C)CC2C34OC(=O)[C@@]21CC[C@@]3(C)[C@]1(C)CCC2C(C)(C)C(=O)CC[C@]2(C)C1C[C@@H]4Cl (stereo not given in full)	79.9%
CCCCCCCCCCCCC[C@H](O)C[C@H](O)[C@H](C)N	110% [1.25 µM]
S=c1nc(CS)[nH]c2ccccc12	77.1%
O=C(N/N=C/c1ccc(O)cc1O)c1cccc(Nc2ccnc(C(F)(F)F)c2)c1	40.3%
Cc1nnc(NS(=O)(=O)c2ccc(N=Nc3ccc(N)nc3N)cc2)s1	98% and 96%
COc1ccc(C2=C(CN)C(O)NC(=NCC(=O)c3ccc4ccccc4c3)N2)cc1 (stereo not given)	94.5%
CN1CCN(CCNC(=O)c2cccc(CN3c4cccc5c4C(=Cc4cccnc43)N(C)C5=O)c2)CC1	8.78% (active)
Cc1ccc(C(=O)c2ccc(CC(=O)N=Nc3c(O)[nH]c4ccc(OC(F)(F)F)cc34)n2C)cc1	91.1%
Cc1n(Cc2ccc3ccccc3c2)c(Cl)c(Cl)[n+]1Cc1ccc2ccccc2c1	29.2%

Structure (SMILES)	growth
COc1cc(C(=O)c2ccccc2C(=O)O)c(OC)c2c1CCCC2	98.2% and 98.9%
O=C1/C(=C/c2cn(-c3ccccc3)nc2-c2ccccc2)SC(=S)N1c1ccc(Cl)cc1	75.2%
O=C(CC1(O)C(=O)Nc2ccc(Br)cc21)c1ccc(Cl)cc1 (stereo not given)	98.9%
O=C1Nc2ccccc2/C1=C/c1cccn1CCCCCn1c2ccccc2c(=O)c2ccccc21	65.9%
CCOC(=O)c1nc2c3ccccc3cnn2c1C(=O)c1ccc(OC)cc1	86.9%
Cc1nc2sc(C(=O)Nc3cccc4ncccc34)c(N)c2cc1C(C)O (stereo not given)	89.7%
Cc1ccc(/C=C(\C#N)c2cc3ccccc3[nH]2)cc1	45.6%
Clc1cccc(Nc2ncnc3ccc(-c4cncc(-n5cnnn5)c4)cc23)c1	24.3%
Nc1ccc(/C=N/Nc2ccnc3c(N)cccc23)c2cccnc12	31.9%
COc1ccc(/C(C)=C(\c2ccc(OCCN3CCCCCC3)cc2)c2ccc(OC(=O)C3CCCCC3)cc2)cc1	-34.4% (active)
O=C1C(N2CCOCC2)=C(I)C(=O)c2ncccc21	76.1%
CN1CCN(Cc2ccc(NC(=O)c3cccc(C#Cc4c(N)ncc5ccc(F)cc45)c3)cc2C(F)(F)F)CC1	-98.5% (active)
CC[C@]1(O)CC2CN(CCc3c([nH]c4ccccc34)C(C(=O)OC)(c3cc4c(cc3OC)N(C=O)[C@H]3[C@@](O)(C(=O)OC)[C@H](OC(C)=O)[C@]5(CC)[C@@H]6C[C@@H]6CN6CC[C@]43[C@@H]65)C2)C1 (stereo not given in full)	32.1%
COc1ccccc1/C=C1\COc2ccc(O)c(O)c2C1=O	31.9%
O=c1c(/C=C/c2ccco2)nnc2sc(Nc3ccc(Cl)cc3)nn12	98.5%
Cc1ccccc1SSc1ccccc1C	60.5%
CN1C(=O)N(C)C2(c3ccccc3)N(CC(=O)Nc3ccccc3O)C(=O)NC12c1ccccc1 (stereo not given)	74.1%
CCN1C(=O)N(c2ccccc2)C2NC(=S)N(/N=C/C=C/c3ccccc3)C21 (stereo not given)	29.6%
Cn1cc2c(=O)nc3c(-c4nc5ccccc5[nH]4)n[nH]n3c2n1	86.8%

same assay, conditions: 30 µM

Structure (SMILES)	growth
CN(C)CCNc1ncc(F)c(-c2cnc3cc(-c4cnn(C)c4)ccn23)n1	15.5%
